# Among all 2,200 compounds or so, about 480 (22%) were called active. No rule for the calls is given here. A selection follows. Entries with a potency or affinity are not part of this list.
# Experiment: S. Typhimurium GFP fluorescence modified counterscreen for PhoP regulon inhibitor project dose response (AID 1981)
# Settings: 4 h; series mostly up to 150 µM
row,SMILES,outcome
1,c1ccn2c(CNc3ncnc4sccc34)nnc2c1,inactive
2,CCCCOC(=O)CCNc1n[nH]c(=O)[nH]c1=O,inactive
3,O=C(Nc1ccc(NC(=O)C23CC4CC(CC(C4)C2)C3)cn1)c1ccco1,inactive
4,CC(=O)N/N=C/c1ccc(OCCOc2ccc(Br)cc2)cc1,inactive
5,COC(=O)CCC(=O)Nc1ccc(OC)cc1,inactive
6,O=C1CCCc2c1cc(C(=O)NCc1ccco1)c(=O)n2-c1ccc(Cl)cc1,inactive
7,COc1ccc(OC)c(C2=Nn3c(nnc3-c3cc(OC)c(OC)c(OC)c3)SC2)c1,inactive
8,O=C(Cc1ccc(Cl)cc1)NNS(=O)(=O)c1ccc([N+](=O)[O-])cc1,inactive
9,N[C@H](CSCc1ccccc1)C(=O)Nc1ccc([N+](=O)[O-])cc1,inactive
10,Cc1ccc(CSCc2nc3ccccc3[nH]2)cc1,inactive
11,CN1CCCC(OC(=O)CCCC(=O)OC2CCCN(C)C2)C1 (centres undefined),inactive
12,O=C(c1ccc(Oc2ccccc2)cc1)c1nc2c(n1O)CCCC2,inactive
13,CC1CC(C)CN(CCCSc2ccccc2)C1 (centres undefined),inactive
14,CC(Nc1ccc(Br)cn1)c1cc(Cl)ccc1O (centres undefined),inactive
15,O=C(CN1CCN(c2ccccn2)CC1)Nc1ccc(Oc2ccccc2)cc1,inactive
16,Cc1nn2c(=O)cc(CSc3nc4ccccc4[nH]3)nc2s1,inactive
17,CC(=Nc1c(C)n(C)n(-c2ccccc2)c1=O)c1c(O)n(Cc2ccccc2)c(=O)[nH]c1=O,inactive
18,Cc1cc2nn(-c3ccccc3)nc2cc1NC(=O)c1cccs1,inactive
19,NNC(=O)CNC(c1ccccc1)c1cc(Br)ccc1NC(=O)c1ccc(Br)cc1 (centres undefined),inactive
20,O=C(/C=C/c1ccco1)N/C(=C\c1ccccc1)C(=O)NCCc1nc2ccccc2[nH]1,inactive
21,O=C(O)CCc1nn2c3ccccc3n(CCN3CCCCC3)c2nc1=O,inactive
22,O=C(NCc1cccs1)[C@@H]1CSC2c3ccccc3C(=O)N21 (some centres undefined),inactive
23,CC(C(=O)NC1CCCc2ccccc21)N1CCN(Cc2ccc3c(c2)OCO3)CC1 (centres undefined),inactive

row,SMILES,outcome
1,Cc1ccc(NC2CC(=O)N(Cc3ccccc3)C2=O)cc1 (centres undefined),inactive
2,NC(=O)C1(NC(=O)[C@@H]2CC3(CC(c4cccc(NC(=O)[C@@H]5CCC(=O)N5)c4)=NO3)CN2C(=O)Cc2ccc(Cl)cc2)CC1 (some centres undefined),inactive
3,Cc1ccc(C=Nc2ccccc2C(N)=O)s1,inactive
4,CC(=O)Nc1ccc(-c2nnc(SCc3c(C)cc(C)cc3C)n2C)cc1,inactive
5,O=C(NCc1cccs1)c1cccc(Nc2nc3ccc(Br)cc3[nH]2)c1,inactive
6,Nc1c(C(=O)NCCc2ccc(Cl)cc2)sc2ccc(S(=O)(=O)N3CCCCC3)cc12,inactive
7,CCCCCCCCNc1ncnc2ccccc12,inactive
8,Clc1ccc(OCCn2ccnc2)c(Br)c1,inactive
9,Cc1ccc(N2C(=O)CC(Nc3ccccc3)C2=O)cc1 (centres undefined),inactive
10,COC(=O)c1sccc1N/N=C(\C)c1ccc(F)c(Cl)c1,inactive
11,CCN(CC(=O)N1CCN(Cc2ccccc2)CC1)S(=O)(=O)c1ccc(F)cc1,inactive
12,O=C(Nn1c(O)c(C=C2N=c3ccccc3=N2)sc1=S)c1ccc(Cl)cc1,inactive
13,C=CCn1c(SCC(=O)Nc2nnc(CC)s2)nnc1-c1cccnc1,inactive
14,CN(c1ccccc1)S(=O)(=O)c1ccc(C(=O)Nc2nnc(-c3ccc(F)cc3)o2)cc1,inactive
15,Cc1ccc(C)c(NC(=O)C(Sc2nnc(-c3cccs3)o2)c2ccccc2)c1 (centres undefined),inactive
16,Cc1cc(-c2c(C)n([O-])c(C)c(C)[n+]2=O)ccc1F,inactive
17,COc1cc(C(=O)NC(=S)Nc2ccc3oc(=O)ccc3c2)cc(OC)c1OC,inactive
18,CC1(C)CC(=O)C2=C(C1)OC1=C(C(=O)CC(C)(C)C1)C2c1ccc(O)cc1O,inactive
19,Cc1cc(Nc2ccccc2F)n2ncnc2n1,inactive
20,C/C(=N\N=C(/N)SC1CC(=O)N(c2cccc(Cl)c2)C1=O)c1cccs1 (centres undefined),inactive
21,CCCCCCNCc1cccc(Br)c1,inactive
22,Cc1ccccc1NC(=O)Nc1cccs1,inactive
23,O=C(c1cc(-c2cccs2)nc2ccccc12)N1CCN(c2ccccc2O)CC1,inactive

row,SMILES,outcome
1,CCC1=NNc2cccc3c(OC)ccc1c23,inactive
2,O=C1Nc2ccccc2C12OCC1(CO2)COC2(OC1)C(=O)Nc1ccccc12 (centres undefined),inactive
3,Cc1ccc2nc(SCC(=O)NCc3ccco3)[nH]c2c1,inactive
4,Cc1ccc(C(C)C)c(OCC(=O)N2CCN(Cc3nc4cc([N+](=O)[O-])ccc4n3C)CC2)c1,inactive
5,Cc1cc(C)cc(-n2nc(C)cc2N)c1,inactive
6,CCCN1C(=O)SC(CC(=O)Nc2ccc(Br)cc2)C1=O (centres undefined),inactive
7,Cn1c(NCc2cccs2)nc2ccccc21,inactive
8,CC1CCC(C(C)C)C(OC(=O)Cn2c(-c3ccc(Cl)cc3)[n+](C)c3ccccc32)C1 (centres undefined),inactive
9,CC(C)[C@@H]1CC[C@@H](C)C[C@H]1OC(=O)C[n+]1cc(-c2ccc(Cl)cc2)n2c1CCCCC2,inactive
10,NC[C@@]12CCCC1C1CCC2C1 (some centres undefined),inactive
11,CN(C)S(=O)(=O)Oc1ccsc1C(=O)Nc1ccccc1Cl,inactive
12,COC(=O)c1cccc(NC(=O)CCCOc2ccccc2)c1,inactive
13,O=C(CSC1CC(=O)N(CCc2ccccc2)C1=O)Nc1cccc(Cl)c1 (centres undefined),inactive
14,Nc1ccc2nc(SCC(=O)Nc3ccc(N4CCOCC4)c(Cl)c3)sc2c1,inactive
15,Cc1cccc(NC(=O)CCC(=O)OCc2ccc(Br)cc2)c1,inactive
16,Cc1nc2ccccc2n1CC(=O)N/N=C\C=C\c1ccccc1,inactive
17,O=C(CCN1C(=O)c2ccccc2C1=O)Nc1ccc(-c2cn3ccsc3n2)cc1,inactive
18,CC(C)(C)n1ncc2c(=O)n(CC(=O)Nc3ccc4c(c3)OCO4)cnc21,inactive
19,O=C1NC(=Nc2ccccc2)/C(=C/c2ccco2)S1,inactive
20,COC(=O)c1ccc(CSc2nnnn2-c2ccccc2)o1,inactive
21,O=C1c2ccccc2C(=O)N1CCCc1nc(-c2ccccn2)no1,inactive
22,O=C(/C=C/c1ccccc1)N/C(=C/c1ccccc1)C(=O)N1CCOCC1,inactive
23,C=CCOc1ccc(Br)cc1/C=N/O,inactive

row,SMILES,outcome
1,CCCOc1ccc(Br)cc1CSC(=N)N,inactive
2,COC(=O)c1ccc(NC(=O)c2ccc(N(C)S(C)(=O)=O)cc2)cc1,inactive
3,CC1CCCCN1CCNS(=O)(=O)c1ccc2c(c1)oc(=O)n2C (centres undefined),inactive
4,O=C1NC2=C(CCc3ccccc32)C(c2ccc(Br)cc2)N1 (centres undefined),inactive
5,Cc1ccccc1NC(=O)c1ccc(-n2cncn2)nc1,inactive
6,CCc1nc2ccccc2c2nc3ccccc3n12,inactive
7,CCOC(=O)CC(=O)CSc1nc2c(c(C)c1C#N)CCC2,inactive
8,N/C(=N\c1nc2ccccc2o1)NC(=O)c1ccccc1F,inactive
9,CC(=O)Nc1cc(N=Cc2ccc(O)cc2O)c(Cl)cc1Cl,inactive
10,Oc1ccc(/C=N/n2cnn(Cc3ccccc3Cl)c2=S)c(O)c1,inactive
11,Oc1ccc(/C=N/NC2=NCCCCC2)c(O)c1,inactive
12,CC1C(=O)NN=C1C(=O)N/N=C\c1ccc(O)cc1O (centres undefined),inactive
13,O=C(N/N=C/c1ccc(O)cc1O)/C(=C/c1ccccc1)CCO,inactive
14,Cc1ccc2nc(SCCCCOc3ccccc3)[nH]c2c1,inactive
15,CCOC(=O)CN1C(=O)C(C)(C)Oc2ccc(C(=O)Nc3ccccc3OC)cc21,inactive
16,O=C(Nc1cc(C(F)(F)F)ccc1N1CCOCC1)c1ccc(Br)o1,inactive
17,COc1ccc(C)cc1NC(=O)C(Sc1nnc(-c2ccncc2)n1-c1ccc(Cl)cc1)c1ccccc1 (centres undefined),inactive
18,Cc1ccc(N=Cc2sc(O)c3ccccc23)cc1,inactive
19,O=C1CSC(=S)N1c1ccc(F)cc1,inactive
20,CC(=O)Nc1nc(-c2ccc(Cl)cc2)nc(C)c1C(C)=O,inactive

# — PubChem BioAssay AID1981 (Southern Research Specialized Biocontainment Screening …, 2009)
